# Compound activity (PubChem)
# TEAD-YAP inh: TEAD-YAP interaction inhibition; AID 1259422; inhibition, % at 9.12 µM; HEK-TIYL cells, TEAD-Gal4/YAP UAS-luciferase luminescence; actives 1.4% (n = 640,000); in the data active = inhibition above about 32%;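 note: 0% = median of test compound wells and 100% = reference inhibitor wells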
# FBW7 activator: activators of human E3 ligase FBW7; Q969H0; AlphaScreen FBW7–phospho-cyclin E peptide binding, activator screen; normalized activity (activation), % at 26.1 µM; actives 0.13% (n = 650,000); in the data active = normalized activity above about 1.9%;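 note: purified mutant Fbw7 with reduced substrate affinity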
# Target sequence (Q969H0 whole entry, looked up): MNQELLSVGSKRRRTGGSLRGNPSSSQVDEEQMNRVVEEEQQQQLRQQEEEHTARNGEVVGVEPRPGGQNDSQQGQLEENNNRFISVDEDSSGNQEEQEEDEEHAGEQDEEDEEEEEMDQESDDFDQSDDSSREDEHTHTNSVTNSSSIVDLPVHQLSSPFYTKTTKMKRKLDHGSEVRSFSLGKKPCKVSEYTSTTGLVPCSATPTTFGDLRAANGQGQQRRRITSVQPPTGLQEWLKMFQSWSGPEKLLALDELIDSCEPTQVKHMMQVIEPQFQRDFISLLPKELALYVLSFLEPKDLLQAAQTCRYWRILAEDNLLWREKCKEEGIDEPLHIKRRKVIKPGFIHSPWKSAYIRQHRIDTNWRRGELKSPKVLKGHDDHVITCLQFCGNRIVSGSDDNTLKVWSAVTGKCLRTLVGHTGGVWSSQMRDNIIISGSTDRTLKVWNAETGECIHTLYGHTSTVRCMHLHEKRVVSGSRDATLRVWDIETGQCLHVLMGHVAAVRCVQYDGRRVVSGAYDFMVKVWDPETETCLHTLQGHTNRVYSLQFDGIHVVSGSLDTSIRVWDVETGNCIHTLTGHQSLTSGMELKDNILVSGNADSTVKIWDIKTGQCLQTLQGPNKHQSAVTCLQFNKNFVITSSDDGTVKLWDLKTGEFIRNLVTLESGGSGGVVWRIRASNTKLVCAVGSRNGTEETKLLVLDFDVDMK
# GPR151 activ: activates the human receptor GPR151. activation, % at 11.2 µM. actives 1% (n = 650,000). PathHunter beta-arrestin GPR151 cells, luminescence. Q8TDV0. AID 1508602; in the data active = activation above about 4.9%;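 note: 0% = median of compound wells and 100% = cells with positive control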
# MITF inh: human MITF inhibition, primary screen; O75030; AlphaScreen MITF homodimerization, bead proximity signal; inhibition, % at 2.6 µM; actives 0.91% (n = 650,000); in the data active = inhibition above about 50%;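 note: 0% = vehicle wells with protein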
# * = called active by the depositor; ! = not active in a repeat. Hits are enriched below; roughly 3.4% of the tested compounds scored in any of these assays.
SMILES,TEAD-YAP inh,FBW7 activator,GPR151 activ,MITF inh
c1ccc(-c2ccc(N3CCCCCC3)nn2)cc1,93.1*,0.1,-6.2,-2.0
CCc1ccc(C2=CC(c3cccc(OC)c3)n3ncnc3N2)cc1 (stereo not given),30.2,0.3,-1.6,13.9
CNC(=O)c1ccccc1Nc1cc(Nc2ccc3[nH]c(=O)oc3c2)ncc1C(F)(F)F,33.1*,0.1,1.3,11.4
CC(=O)O[C@H]1CCC2(C)C3=C(CCC2C1(C)C)[C@]1(C)CCC(C(C)CCC=C(C)C)[C@@]1(C)CC3 (stereo not given in full),-12.1,0.1,3.1,11.7
O=C(CSc1nnc(-c2cccnc2)n1-c1ccccc1Cl)Nc1nccs1,38.6*,0.0,-0.8,4.8
CCCCC(=O)NCCNc1nc(C)nc2sc3c(c12)CCCC3,33.3*,0.3,0.7,10.2
CN(c1ccccc1)S(=O)(=O)c1ccc(S(N)(=O)=O)cc1,3.8,0.0,-1.5,18.7
Cc1nc2sc(-c3ccccc3)cc2c(=O)[nH]1,65.6*,-0.1,-3.9,-1.4
COc1ccccc1NC(=O)COc1ccc(F)cc1,-19.5,0.0,0.0,2.7
COc1ccccc1N1CCN(C(=O)Cn2cnc3sc4c(c3c2=O)CCCC4)CC1,-5.9,0.1,0.2,3.6
O=c1[nH]c(=S)n(-c2ccccc2)c(O)c1/C=C1\C=CC=N1,-7.8,0.1,0.3,-6.9
CC(C(=O)N1CCc2ccccc21)N1CCC(N2CCCCC2)CC1 (stereo not given),5.1,-0.1,0.1,13.2
CC(=O)Nc1cnc(NC(=O)c2ccccc2)cc1C,-36.9,0.2,-1.2,3.0
COc1ccc(-n2[nH]c(C)c(N=O)c2=O)cc1,39.0*,-0.1,0.6,3.5
COc1ccc(/C=C2\SC(=O)NC2=Nc2ccc(C)cc2)c(OC)c1,57.6*,-0.2,0.9,-3.7
COc1ccc(OC)c(CN2CCC(C(N)=O)CC2)c1,0.6,-0.1,1.6,2.1
Cn1nc(C(C)(C)C)cc1C(=O)N1CCCC1c1nc2ccccc2[nH]1 (stereo not given),7.3,0.3,1.0,10.2
O=C(c1ccc(Cl)cc1)C1CCCN(C(=O)c2ccc(-n3ccnc3)cc2)C1 (stereo not given),-5.9,-0.1,-0.4,0.4
COc1ccc(C2=NN(C(=O)CSc3nnc(CNC(=O)c4ccco4)n3-c3cccc(C(F)(F)F)c3)C(c3ccc(C)cc3)C2)cc1 (stereo not given),12.0,0.0,2.9,-0.2
Cc1cc(C(=O)CCl)c(C)n1CC1CCCO1 (stereo not given),-7.2,-0.3,-0.9,8.7
COc1cc(/C=C2\SC(=Nc3cc(C)cc(C)c3)NC2=O)ccc1OCc1ccc(Cl)cc1Cl,6.5,-0.1,1.7,-1.7
c1ccc(-n2ncc3c(N4CCOCC4)ncnc32)cc1,70.4*,0.2,-1.4,1.3
O=C(O)C1(S(=O)(=O)c2ccc(Cl)cc2)CC1,1.9,-0.2,3.5,5.3
COc1cccc(CSc2ccc(C(=O)O)cc2[N+](=O)[O-])c1OC,10.2,-0.1,-0.6,8.4
CCN(CC(=O)Nc1ccc(C(N)=O)cc1)S(=O)(=O)c1ccc(C)cc1,1.7,0.0,-1.2,8.6
SMILES,TEAD-YAP inh,FBW7 activator,GPR151 activ,MITF inh
CN(c1ccccc1)S(=O)(=O)c1ccc2c(c1)oc(=O)n2C,56.3*,1.2,-0.7,10.3
CCc1ccc(C2=CC(c3cc(OC)c(OC)c(OC)c3)n3ncnc3N2)cc1 (stereo not given),64.6*,0.0,-0.7,8.0
COc1cc(Nc2ccnc(N3CCN(c4ccccn4)CC3)n2)cc(OC)c1OC,35.8*,-0.1,0.0,11.1
COc1ccc2oc(C)c(C(=O)c3oc4ccccc4c3N)c2c1,34.1*,0.0,-0.5,-2.8
CN1CCN(Cc2nc(-c3ccc(F)cc3)cs2)CC1CCO (stereo not given),-4.1,-0.1,-2.6,9.1
COc1ccc(COn2ccc3ccc(S(C)(=O)=O)cc32)cc1,42.3*,-0.1,-0.5,-2.9
Cc1[nH]c2ccc(-c3nnc(SCC(=O)N(C(C)C)C(C)C)o3)cc2c1C,35.9*,0.1,-1.2,17.8
O=C(CN1CCN(CC(=O)c2ccc(O)c(O)c2)CC1)Nc1ccccc1Cl,7.0,-0.2,0.7,89.4*
COC(=O)CSc1nc(N)c(C#N)c(-c2ccco2)c1C#N,-0.5,-0.1,1.4,-11.4
CCOC(=O)c1c(NC(=S)NC(=O)c2cccs2)sc(C)c1C,2.2,0.0,1.8,3.8
COc1cc(NS(=O)(=O)c2ccc3c(c2)Cc2ccccc2-3)cc(OC)c1OC,41.7*,-0.1,4.9,9.1
CC(C)N1CCC(=NNc2ccc(S(=O)(=O)N3CCOCC3)cc2[N+](=O)[O-])CC1,8.8,-0.2,2.9,10.1
COCCOC(=O)c1ccc(NC(=O)c2ccc(C(C)(C)C)cc2)cc1,45.7*,-1.1,0.3,1.0
CS(=O)(=O)c1cccc(-c2ccnc(Nc3ccc(-n4cnc(N5CCC(O)CC5)n4)cc3)n2)c1,41.7*,-0.1,-0.6,4.5
COc1ccc(-c2nc3c(=O)n(C)c(=O)nc-3n(C)n2)cc1,98.0*,-0.4,-9.3,4.7
CC(C)CCNC(=O)CN1C(=O)COc2ccccc21,7.5,0.9,-0.6,4.4
COc1ccc(N2C3=C(C(=O)CC(C)(C)C3)C(c3ccc(C)cc3)C3=C2CC(C)(C)CC3=O)cc1Cl,-11.8,0.0,-0.1,-4.9
NC(=S)NNc1cccc2cccnc12,2.4,-0.5,0.4,74.2*!
COc1ccc(/C=C2\C=C(c3ccccc3)N(c3ccccc3)C2=O)cc1,-47.5,-0.1,1.1,3.5
O=C(Nc1nc(-c2ccc(Oc3ccccc3)cc2)cs1)c1ccc(Br)s1,-5.5,0.4,1.1,-4.5
CCOC(=O)c1ccc(NC(=O)c2ccc3c(c2)OCCO3)cc1,34.7*,-0.2,-0.4,5.8
COc1cc(C(F)(F)F)c(C(=O)NC2(O)C(=O)c3ccccc3C2=O)cn1,2.3,-0.6,-1.1,3.4
O=C(Nc1nc2ccc(-c3cn[nH]c3)cc2s1)C1CNCC1c1ccccc1 (stereo not given),53.9*,1.0,-1.2,12.9
N#CC1=C(SCC(=O)Nc2ccccc2)NC(=O)CC1c1ccccc1 (stereo not given),32.2*,0.0,-1.0,-14.1
CCOC(=O)c1c(NC(=O)c2cc(-c3cc(C)ccc3C)nc3ccccc23)sc2c1CCCC2,-5.2,0.1,-0.9,-15.7
SMILES,TEAD-YAP inh,FBW7 activator,GPR151 activ,MITF inh
N#Cc1c(N)nc(SCC(=O)NCc2ccccc2)c(C#N)c1-c1ccccc1Cl,58.3*,0.1,1.0,9.9
CC(=O)Nc1nc(-c2ccc3c(c2)NC(=O)CO3)cs1,57.9*,0.1,-0.4,5.8
Cc1cc(NS(=O)(=O)c2ccc(NC(=O)CCCOc3ccc(Cl)cc3)cc2)no1,3.8,2.9*,2.0,1.4
COc1ccc(C(=O)COC(=O)c2ccccc2I)cc1,-18.8,0.3,-0.5,1.1
CC(=O)Nc1ccc(Nc2nc(Nc3ccc4ncccc4c3)nc3c2ncn3-c2ccsc2)cc1,30.1,0.0,0.3,8.3
CC(=O)Nc1ccc(-c2cnc3cccc(-c4cccnc4)c3c2)cc1,0.0,0.0,1.5,16.5
O=C(N/N=C\c1c(O)ccc2ccccc12)c1cncc(Br)c1,9.1,-0.6,-0.6,-1.2
Cc1ccc(N2C(=O)C(Cl)=C(N(C)c3ccccc3)C2=O)cc1,52.4*,0.0,-0.1,19.3
CC(=O)CSc1nc(C2CC2)cc(C(F)(F)F)c1C#N,14.5,2.7*,-0.5,11.2
Brc1ccc(CSc2nn3cnnc3s2)cc1,52.7*,0.0,0.4,-9.7
Cc1ccc(/C=C2/SC(=S)N(CO)C2=O)o1,11.3,-1.3,-0.7,85.0*
